Screens deposited in PubChem BioAssay by National Center for Advancing Translational Sciences (NCATS).
In the library only some 6.2% were active in any assay of this set; here they are far more common.
ATXN2 expr inh = ATXN2 expression inhibition; HEK-293 ATXN2-luciferase reporter, luminescence, 24 h; hit rate 0.72% among 360,000; Potency, µM (highest dose often 57 µM), without a hit: top-dose activity change, negative = inhibition, usual class: inhibitors; note: % is set by controls: 0 for no effect and ±100 for the full control effect; nearly all actives have a fitted effect of over 55% in size
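qHTS (up to 57 uM final) was run with 24 h compound exposure of reporter cells at 37 °C. Each well was multiplexed: SteadyGlo luminescence measured ATXN2-luciferase expression after a fluorogenic Gly-Phe-AFC viability readout (25 uM final).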
KB-3-1 tox = KB-3-1 parental cell cytotoxicity | KB-3-1 viability, CellTiter-Glo ATP luminescence, 72 h | Potency, µM (top dose mostly 46.1 µM), usual class: cytotoxic | hit rate 1.4% among 400,000 | AID 1347075; note: % is set by controls: 0 for no effect and ±100 for the full control effect; nearly all actives have a fitted effect of over 60% in size
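Luminescent ATP read-out (CellTiter-Glo) measures survival of drug-naive KB-3-1 cells after 72 h compound exposure at 37 °C. Titration series was screened from lowest to highest concentration, with DMSO vehicle plates as background controls.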
KB-V1 MDR tox = KB-V1 MDR subline cytotoxicity; KB-V1 MDR cells viability, CellTiter-Glo, 72 h; Potency, µM (top dose mostly 46.1 µM), most hits filed as cytotoxic; hit rate 3.4% among 400,000; AID 1347076; note: % is set by controls: 0 for no effect and ±100 for the full control effect; nearly all actives have a fitted effect of over 60% in size
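KB-V1, DMEM (no phenol red) + 10% FBS; cpd pin-transferred, titration series; 72 h, 37 degrees C; CellTiter-Glo, luminescence. Data normalized, curve-fit.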
HT1080-NT tox = kills 2HG-producing HT-1080-NT fibrosarcoma cells; hit rate 1.6% among 360,000; HT-1080-NT fibrosarcoma viability, CellTiter-Glo ATP luminescence, 48 h; Potency, µM (top dose mostly 46.1 µM), for the others: at the top dose activity, negative = less viability, actives largely listed as cytotoxic;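 note: NT is the 2HG producing partner of a matched IDH1 knockdown line; 0% = DMSO-treated cells and -100% = media-only wells without cells; nearly all actives have a fitted effect of over 55% in size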
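Compounds were tested in concentration-response format on HT-1080-NT cells for 48 hours at 37 degrees C. Cell viability came from CellTiter-Glo luminescence; curves were classified by r2, response magnitude and activity.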
ATXN viability = viability counter-screen for ATXN expression inhibitors | S2 cells (HEK-293 line with an ATXN2-luciferase reporter) viability, CellTiter-Fluor protease fluorescence, 24 h | Potency, µM (doses to about 56.7 µM), usual class: cytotoxic | hit rate 0.49% among 400,000; note: nearly all actives have a fitted effect of over 40% in size
HT1080 IDH1KD tx = HT-1080 IDH1 knockdown cell toxicity (counter line) | HT-1080 IDH1 knockdown viability, ATP luminescence, 48 h | Potency, µM (highest dose often 46.1 µM), inactives show top-dose activity, negative = toxicity, actives largely listed as cytotoxic | hit rate 2% among 360,000 | AID 686971;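 note: 0% = DMSO wells and -100% = cell-free medium wells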
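CellTiter-Glo luminescence after 48 h compound exposure at 37 degrees C of IDH1-knockdown HT-1080 cells in 5% FBS RPMI. %Activity scaled between DMSO wells and cell-free media wells, with curves fitted and assigned curve classes.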
Numbers without * were called inactive; i = inactive; ? = inconclusive; / = no result shown; [ ] = another dose, or the depositor's remark. Calls come from the whole dose curve; as a rule, active = well fitted curve in the direction sought with a large enough effect; inconclusive = small, poorly fitted or top-dose-only effect, or another doubt; inactive = no such curve, though single readings can be large; an effect the other way counts as inactive or inconclusive. Potency is the fitted concentration of half-maximal effect.

SMILES | ATXN2 expr inh | KB-3-1 tox | KB-V1 MDR tox | HT1080-NT tox | ATXN viability | HT1080 IDH1KD tx
CCOc1ccc(NC(=O)c2ccc3c(c2)CCN3S(=O)(=O)c2ccc(Cl)cc2)cc1 | -14% | i | i | / | ? | /
O=C(Nc1ccc(Br)cn1)c1cccc(-c2cc3ccccc3oc2=O)c1 | -27% | ? | i | ? | i | 23µM*
CCOc1ccc(S(=O)(=O)NCc2ccncc2)cc1NC(=O)c1ccccc1 | -22% | 0.58µM* | ? | 3.7µM* | i | 23µM*
CCOc1ccccc1Nc1ccc2cc(S(=O)(=O)N3CCCCC3)ccc2n1 | -23% | ? | ? | / | i | /
c1ccc(-c2sc3ccccc3c2-c2ccc(OCCN3CCCC3)cc2)cc1 | 25µM* | ? | ? | ? | ? | -11%
Cc1cc(CNC(=O)CCN2Cc3cc(Cl)ccc3OC(C)C2)nn1C (stereo not given) | / | / | / | / | i | /
O=C(c1nn2c(C(F)(F)F)cc(-c3cccs3)nc2c1Br)N1CCCc2ccccc21 | 28% | ? | ? | -23% | i | ?
CC1CC(=O)c2c(cc3c(-c4c(O)cc(O)c5c(O)c6c(cc45)OC(C)CC6=O)c(O)cc(O)c3c2O)O1 (stereo not given) | 20µM* | ? | ? | 4.6µM* | i | 5.2µM*
COc1c(C)cc(S(=O)(=O)N2CCCC2)c(C)c1C | -3% | i | 23µM* | 2% | i | -2%
Cc1nc2ccccc2c2nc3ccccc3n12 | 28% | i | i | ? | i | 0%
O=C1CCC(C(=O)N2CCCC(C(=O)c3ccc4c5c(cccc35)CC4)C2)=NN1 (stereo not given) | 17% | 15µM* | i | -15% | i | ?
CCCN1CCN(C(=O)Cn2ncc3c4ccccc4n(Cc4cccc(Cl)c4)c3c2=O)CC1 | -10% | i | i | / | ? | /
O=C(NC1CCCC1)c1cn(C2CCN(Cc3cccc4cccnc34)CC2)nn1 | / | / | / | / | i | /
CN(C)CCNC(=O)c1cccc2[nH]c(-c3ccncc3)nc12 | ? | i | i | -9% | ? | ?
COc1ccc(-c2ccc(NC(=O)c3ccco3)cc2)nn1 | ? | 10µM* | ? | 18µM* | i | 21µM*
CCC(=O)OCc1cnc(C)c2oc(=O)c(C(=O)Nc3ccc(CC)cc3)cc12 | / | i | i | / | / | /
COc1ccc(C(=O)NC(=S)Nc2cccc(S(=O)(=O)N3CCOCC3)c2)cc1 | -28% | 5.8µM* | 5.2µM* | 15µM* | i | 13µM*
Cc1c(C(=O)N2CCC(Cc3ccccc3)CC2)sc2ncnc(NCc3ccccn3)c12 | / | / | / | / | i | /
CN(C)CCNC(=O)c1cccc2nc3c(ccc4ccccc43)nc12 | 0% | 7.3µM* | 21µM* | ? | ? | ?
Cc1cc(C)c2[nH]c(=O)c(CN(Cc3ccco3)C(=S)NCC3CCCO3)cc2c1 (stereo not given) | -11% | i | i | -17% | ? | -5%
O=C(c1cccc(S(=O)(=O)NCc2ccccc2)c1)N1CCN(c2cccc(C(F)(F)F)c2)CC1 | ? | ? | 16µM* | ? | i | ?
Cc1[nH]c2ccccc2c1/C=C/c1nc2ccccc2c(=O)n1CCO | -10% | 12µM* | 12µM* | ? | / | -24%
Cc1sc2nc3ccc(N4CCCC4)nn3c(=O)c2c1C | -24% | ? | 16µM* | -1% | ? | 1%
CCc1ccc(NC(=O)Nc2ccon2)cc1 | 32% | i | i | 16% | i | 23%
CC(C)(C)OC(=O)N[C@@H](Cc1ccccc1)c1nnc(S(=O)(=O)Cc2cccc(F)c2)o1 | ? | 18µM* | 18µM* | ? | / | 23µM*
SMILES | ATXN2 expr inh | KB-3-1 tox | KB-V1 MDR tox | HT1080-NT tox | ATXN viability | HT1080 IDH1KD tx
O=C(Nc1cccc(C(F)(F)F)c1)C1CCCN1S(=O)(=O)c1cccc2cccnc12 (stereo not given) | ? | i | 2.6µM* | -9% | i | -28%
O=C(O)CC(NS(=O)(=O)c1ccc(Br)s1)c1ccccc1 (stereo not given) | 5% | i | ? | / | i | /
Cn1cccc1/C=C1/SC(=O)N(CC(=O)N2CCCC2)C1=O | -17% | i | 16µM* | 17% | i | 12%
Cc1ccc2onc(CNC(=O)N3CCN(c4cc(Cl)ccc4C)CC3)c2c1 | ? | i | i | / | ? | /
CC(=O)c1cccc(NC(=O)C2Cc3c(-c4ccccc4Oc4ccccc4)ccnc3O2)c1 (stereo not given) | ? | i | ? | ? | ? | ?
CCC(c1nc2ccccc2c(=O)n1-c1nc2ccccc2s1)N1C(=O)c2ccccc2C1=O (stereo not given) | -4% | ? | 3.7µM* | -7% | i | -7%
Cc1ccc2c(c1)[C@H]1[C@H](CO2)[C@H](c2ccccc2)[C@]2(C)C(=O)Nc3cc(F)c(F)cc3C(=O)N12 | ? | ? | i | ? | i | ?
COc1cc(OC)c(OC)cc1/C=C/C(=O)c1ccc(NS(=O)(=O)c2ccc(C)cc2)cc1 | -30% | i | 15µM* | -21% | i | -20%
Cc1ccc(-c2n[nH]c(=S)n2-c2ccccc2)cc1 | 0% | ? | i | 11% | i | 12%
CC(NC(=S)NCc1ccc(F)cc1)C12CC3CC(CC(C3)C1)C2 (stereo not given) | 14µM* | i | ? | ? | i | ?
Cc1cc(/C=C(/C#N)c2nc3ccccc3[nH]2)c(C)n1-c1cccc([N+](=O)[O-])c1 | 0% | ? | ? | -13% | i | -11%
CCOc1ccccc1NC(=O)c1cccc(S(=O)(=O)N(Cc2ccccc2)c2ccccc2OC)c1 | 36% | i | 8.2µM* | 0% | i | 4%
O/N=C1/CCc2cccc3cccc1c23 | 16% | i | i | 8% | i | -3%
COc1ccc(CCn2c3c(c(=O)[nH]c2=S)CN(C)CN3)cc1OC | / | / | / | 14% | / | 16%
CCOc1ccc(S(=O)(=O)N2CCCCC2)c2ccccc12 | -10% | i | i | -11% | i | 21µM*
CCOc1cc2c(cc1O)CCC1C2CCC2(C)C(O)CCC12 (stereo not given) | 4% | ? | ? | ? | ? | ?
CCc1ccc(NC(=O)c2cc3c([nH]c2=O)CC(C)(C)CC3=O)cc1 | 16% | i | i | / | i | /
CC(C)N(Cc1nc(-c2ccccc2)no1)C(=O)C(C)(C)C | -3% | i | i | 11% | i | 9%
O=C(NCc1ccncc1)C(=O)NCC(c1ccco1)N1CCN(c2ccc(F)cc2)CC1 (stereo not given) | -21% | ? | 2.6µM* | -1% | i | 2%
COC(=O)CC1COc2ccccc2N1S(=O)(=O)c1ccc(OC)cc1 (stereo not given) | -22% | 18µM* | ? | ? | i | 10µM*
O=C(CSCc1ccccc1)N1CCN(c2ccccc2)CC1 | 47% | i | i | 5% | i | 10%
